Measurements published in PubChem BioAssay AID1863 (Southern Research Specialized Biocontainment Screening …, 2009).
Values joined by “and” are separate entries in the source; they are usually repeats but may differ in a detail not shown here. Identical values can stand only once. Among all 300,000 compounds or so, about 480 (0.16%) were called active.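 The calls were made as follows: active = inhibition over 29.93%, a cutoff 3 SD above the screen mean, later confirmed by dose response; inconclusive = inhibition over 29.93% but no dose response follow-up; inactive = inhibition at most 29.93% or unconfirmed.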 The list is a sample of the results. Results with a measured potency or affinity are listed apart.

Assay: inhibitors of PhoP regulon expression, primary screen, Salmonella Typhimurium, GFP reporter (AID 1863);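 also: 0% = low Mg2+ inducing control and 100% = high Mg2+ repressing control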
Settings: S. Typhimurium PhoP-regulated promoter GFP reporter, 4 h; at 50 µM; active compounds read high

inhibition, inactive:
CC(C(=O)N(C)C1CCS(=O)(=O)C1)N1C(=O)/C(=C/c2ccc(F)cc2)SC1=S (stereo not drawn) 3.59%
COc1ccc(/C=C2\SC(=S)N(C(C)C(=O)NC3C=CS(=O)(=O)C3)C2=O)cc1 (stereo not drawn) -13.9%
CC(C(=O)NC1C=CS(=O)(=O)C1)N1C(=O)/C(=C\c2ccccc2)SC1=S (stereo not drawn) -3.24%
CC(C(=O)NC1C=CS(=O)(=O)C1)N1C(=O)/C(=C/c2cccc(Cl)c2)SC1=S (stereo not drawn) 27.8%
Cc1nn(C)c(C(=O)N/N=C/c2cccc(Oc3ccccc3)c2)c1Br 8.95%
COc1ccc(CC(=O)N2CC3(C)CC2CC(C)(C)C3)cc1 (stereo not drawn) 1.16%
COc1ccc(F)c(CN2CCCC(CNS(=O)(=O)c3cccc4cccnc34)C2)c1 (stereo not drawn) -5.85%
CCCCCCCCCCCCCCCCn1cc[n+](C)c1 22.9%
CCCCCCn1ccc(=N)cc1 -2.46%
CCCC(=O)c1ccc(N2CCN(C(=O)OCC)CC2)c(F)c1 1.25%
COc1cc(/C=N\NC(=O)C2COc3ccccc3O2)cc(OC)c1O (stereo not drawn) -4.27%
O=C(N/N=C\c1ccc(-c2ccccc2[N+](=O)[O-])o1)C1COc2ccccc2O1 (stereo not drawn) 6.06%
Cc1cc([N+](=O)[O-])cc(/C=N\NC(=O)C2COc3ccccc3O2)c1O (stereo not drawn) -5.46%
O=C(N/N=C\c1ccc(O)c([N+](=O)[O-])c1)C1COc2ccccc2O1 (stereo not drawn) -12.2%
CC(C)[C@H](NC(=O)OCc1ccccc1)C(=O)OCC(=O)NC1(C#N)CCCC1 10.7%
CC1CCC/C(=N\NC(=O)Nc2ccccc2)C1 (stereo not drawn) 2.46%
COc1ccc2cc(C(=O)C3CCCN(C(=O)c4cnn(C(C)C)c4)C3)ccc2c1 (stereo not drawn) 2.9%
CN(CC(=O)Nc1ccc(F)cc1)C(=O)c1cccc(S(=O)(=O)N2CCN(c3ccccc3)CC2)c1 -1.79%
CC(C)(C)CN1CCN(CCCc2ccccc2)C(CCO)C1 (stereo not drawn) -4.44%
CCc1cc(CNC(=O)CC2C(=O)NCCN2Cc2c(F)cccc2Cl)on1 (stereo not drawn) -1.45%
Oc1ccc(/C=N/NC(=S)Nc2cccnc2)c(O)c1 29.1%
Oc1ccc(/C=N/NC(=S)Nc2cccnc2)c(O)c1O 8.35%
CCn1c(CNC(=O)C2CCCCC2)cc2cc(C)ccc21 -0.55%
COc1ccc(C(=O)C2CCCN(C(=O)C3CCOCC3)C2)c(C)c1 (stereo not drawn) 4.46%
CCCCCc1ccc(OCCCC[n+]2ccc(C)cc2)c(CCCCC)c1 15.8%
C[n+]1cn(Cc2cc(Cl)ccc2OC(F)F)c2ccccc21 -3.69%
CCCCCc1ccc(OCCCC[n+]2ccccc2)c(CCCCC)c1 3.64%
CCCCCc1ccc(OCCCC[n+]2cccc(C)c2)c(CCCCC)c1 3.26%
O=C1CC(C(=O)Nc2ccccc2)N=C(N2CCCCC2)N1 (stereo not drawn) 0.85%
OCC[C@H]1C[C@@H](O)[C@H](O)[C@]2(CCCCO2)O1 -4.87%
O=C(Cn1cc(SCc2cccc(Cl)c2)c2ccccc21)N1CCOCC1 -8.83%
CC(C)c1ccc(C2NC(=S)NC3=C2C(=O)CCC3)cc1 (stereo not drawn) 1.24%
CCOC(=O)/C=c1\s/c(=C\c2ccc(C(F)(F)F)cc2)c(=O)n1CC(=O)NCc1ccco1 -2.01%
CCOC(=O)c1cn(-c2nc(-c3ccc(Cl)cc3)cs2)c2c(F)c(N3CC(C)OC(C)C3)c(F)cc2c1=O (stereo not drawn) 10.3%
CCn1cc(C(=O)O)c(=O)c2cnc(N3CCN(C(=S)Nc4ccccc4C(F)(F)F)CC3)nc21 3.15%
CCn1cc(C(=O)O)c(=O)c2cnc(N3CCN(C(=S)Nc4ccc(F)cc4)CC3)nc21 -3.34%
S=C(NC1CC2CCC1C2)N1CCN(c2cccc(Cl)c2)CC1 (stereo not drawn) -2.31%
Cc1c(-n2cc(C(=O)O)c(=O)c3cc(F)c(N4CCCC(O)C4)c(F)c32)c(=O)n(-c2ccccc2)n1C (stereo not drawn) 2.04%
O=S(=O)(c1ccc(F)c(F)c1F)N1CCN(C(=S)NC2CC3CCC2C3)CC1 (stereo not drawn) -4.07%
COC(=O)CC1C(=O)NCCN1C(=S)Nc1ccc(F)cc1 (stereo not drawn) 0.13%
Cn1c(SCC2CCCCC2)nnc1-c1ccncc1 7.51%
CC(NC(=O)c1cc2cc(F)ccc2[nH]1)c1ccccc1 (stereo not drawn) 5.36%
COc1ccc(Cl)cc1NC(=O)C/C(C)=N/NC(=O)COc1ccc(C)cc1 4.2%
Cc1ccc(C(=O)OC(C)C(=O)NC2CCCCC2C)cc1S(=O)(=O)N1CCOCC1 (stereo not drawn) -5.67%
CCCCC(=O)N1CCN(c2nc3ccc(OCC)cc3s2)CC1 10.3%
CN1CCc2c(sc(NC(=O)C3CCCN3S(=O)(=O)c3ccc(Cl)s3)c2C(N)=O)C1 (stereo not drawn) -7.52%
CCOc1ccc(N(CC(=O)NCCc2ccccc2)C(=O)c2csnn2)cc1 2.07%
Cc1ccc(-n2nc3ccc(N)cc3n2)cc1Cl 0.05%
O=C(O)COCC(=O)NCc1nc(-c2ccc(C(F)(F)F)cc2)no1 -3.89%
CC1c2ccsc2CCN1S(=O)(=O)c1ccccc1 (stereo not drawn) 5.29%
COc1cc2c(cc1OC)C(COc1ccc([N+](=O)[O-])cc1)NCC2 (stereo not drawn) 5.02%
CC1CCCN(C(=S)NCc2ccccc2)C1 (stereo not drawn) 4.83%
CC1CCN(c2c(NCC3CCC(C(=O)NCc4ccccc4)CC3)c(=O)c2=O)CC1 (stereo not drawn) -6.12%
Cc1ccc(CCNS(=O)(=O)c2cc(Br)cnc2N)cc1 1.18%
CC1CCCCC1NC(=O)C1CCN(C(=O)c2sccc2-n2cccc2)CC1 (stereo not drawn) 6.9%
COC(=O)COC(=O)c1ccc(O)cc1 -6.41%
Cc1ccc(-c2nc(CS(=O)(=O)CC(=O)N3CCc4ccccc4C3)c(C)o2)cc1 8.69%
CC1CCC(C(C)C)C(OC(=O)Cn2c(-c3ccc(Br)cc3)[n+](C)c3ccccc32)C1 (stereo not drawn) 10% and 1.48%
Cc1ccccc1OCc1n(CC(=O)OC2CC(C)CCC2C(C)C)c2ccccc2[n+]1C (stereo not drawn) 6.3%
CC1CCC(C(C)C)C(OC(=O)Cn2c(-c3ccccc3)[n+](C)c3ccccc32)C1 (stereo not drawn) -8.38% and 13.1%
Cc1cccc(OCc2n(CC(=O)OC3CC(C)CCC3C(C)C)c3ccccc3[n+]2C)c1 (stereo not drawn) 15.1%
CC1CCC(C(C)C)C(OC(=O)Cn2c(-c3ccc(F)cc3)[n+](C)c3ccccc32)C1 (stereo not drawn) 4.57%
COc1ccc(-c2n(CC(=O)OC3CC(C)CCC3C(C)C)c3ccccc3[n+]2C)cc1 (stereo not drawn) -3.97%
COc1cccc(N2CCN(C(=O)CN(C)S(=O)(=O)c3ccc4c(c3)c(=O)n(C)c(=O)n4C)CC2)c1 3.8%
CCN(CC)c1ccc(NC(=O)CCNC(=O)c2ccco2)cc1 17.8%
COc1ccc(CNC(=O)COC(=O)CCOc2ccc(C)cc2)cc1OC -1.68%
CN(Cc1cn(C)c2ccccc12)C(=S)Nc1cc(F)cc(F)c1 -1.37%
COc1ccc(CCN2CC(C(=O)NCCc3ccccc3)CC2=O)cc1OC (stereo not drawn) 6.87%
CCN1CCN(C(=O)c2cnn3c(C(F)F)cc(-c4ccc(C)cc4)nc23)CC1 7.14%
COc1ccc(S(=O)(=O)N2CC(C)N(C(=O)N(C)C)C2C)cc1 (stereo not drawn) -6.03%
COc1ccc(-n2cnnc2SCC(=O)Nc2ccccc2F)cc1 -6.73%
CCOc1ccccc1NC(=O)CSc1nnc(CNC(=O)c2c(F)cccc2Cl)o1 1.66%
COc1ccc(NC(=O)COc2ccc(/C=N/n3c(C)nnc3C)cc2OC)cc1 -10.3%
COC(=O)Nc1ccc(S(=O)(=O)N2CCCCCC2)cc1 -7.01%
Cc1ccc(C)c(N(CC(=O)NC(C)C)C(=O)CCC(=O)Nc2ccccn2)c1 -3.9%
CO/N=C(\C(=O)N[C@@H]1C(=O)N2C(C(=O)O)=C(COC(N)=O)CS[C@H]12)c1ccco1 4.28%
COCC1=C(C(=O)OC(C)OC(=O)OC(C)C)N2C(=O)[C@@H](NC(=O)/C(=N\OC)c3csc(N)n3)[C@H]2SC1 (stereo partly drawn) -12.3%
O=S(=O)(N/N=C/c1ccc(N2CCOCC2)cc1)c1ccc(Br)cc1 -5.5%
Cc1nn2c(-c3ccccc3)ccnc2c1Br 0.66%
CCc1ccc(S(=O)(=O)/N=C2\C=C(Nc3ccc(O)cc3)C(=O)c3ccccc32)cc1 15.4%
Cc1ccc(S(=O)(=O)/N=C2/C=C(C3C(=O)CC(C)(C)CC3=O)C(=O)c3ccccc32)cc1 8.77%
Cc1ccc(S(=O)(=O)/N=C2/C=C(Sc3ncn[nH]3)C(=O)c3ccccc32)c(C)c1 192%
CCc1ccc(S(=O)(=O)/N=C2\C=CC(=O)c3ccccc32)cc1 3.04%
CCOC(=O)c1cn(Cc2ccccc2)c(C(=O)OC(C)(C)C)c1O 2.15%
CN(CC(=O)Nc1ccccc1Br)C(=O)c1ccc(COc2ccccc2)cc1 1.64%
O=C(O)c1cc2ccc3cccc4ccc(c1)c2c34 7.13%
Oc1cccc2cc3cccc(O)c3c(O)c12 5.42%
CC(=O)NC12CC3CC(C1)CC(C(=O)Nc1nccs1)(C3)C2 -6.86%
